The record followed here is PubChem BioAssay AID493192 (National Center for Advancing Translational Sciences (NCATS), 2011).

This experiment can be described thus: qHTS Assay for Identifying a Potential Treatment of Ataxia-Telangiectasia: Hit Validation.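 Note: phospho-KAP1 level by AlphaLISA as a proxy for ATM-like kinase activity.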 Summed up: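 hTERT-immortalized A-T patient fibroblasts (F2112) were dosed at up to 76.7 uM final for 60 min at 37C. After a further 30 min incubation, cells were lysed, and phospho-KAP1 was detected by AlphaLISA after 6 hr at 25C.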
A general note: Quantitative high-throughput screening tests each substance at several concentrations.

Results filed as inconclusive are left out. Where a call stands in place of a potency, no number is given. Activity calls are given as the source filed them. Calls come from the whole dose curve; as a rule, active = well fitted activation curve with a large enough effect; inconclusive = small, poorly fitted or top-dose-only effect; inactive = no such curve, though single readings can be large or run the other way.
Potency is the fitted concentration of half-maximal effect.

On to `CC1CCCC(C)N1C(=O)COC(=O)Cc1ccc(Cl)cc1` (stereo not drawn), for which the Potency entry was “inactive”.
With `O=C(CN1C(=O)c2cccc([N+](=O)[O-])c2C1=O)NCc1ccccc1`, the Potency result is “inactive”.
`O=C(NC12CC3CC(CC(C3)C1)C2)c1cccc(OC(F)F)c1`: the Potency entry was “inactive”.
In the case of `CC1Cc2ccccc2N1C(=O)CSc1nnnn1-c1ccc2c(c1)OCCO2` (stereo not drawn), the Potency entry is “inactive”.
Next, `CCCc1ccc(S(=O)(=O)Nc2ccc(C)c(NS(C)(=O)=O)c2)cc1`: “inactive”; `CC(C)(CO)NC(=O)c1ccc2c(c1)C(=O)c1ccccc1-2`: “inactive”.
Next, `O=C(O)c1ccc(C2Nc3ccccc3C(=O)N2Cc2ccccc2)cc1` (stereo not drawn): “inactive”; `COc1ccc(-n2c(=S)[nH]c3ccccc3c2=S)cc1`: “inactive”.
`COc1ccccc1Nc1nc(NCCCN(C)C)nc(N)c1[N+](=O)[O-]`: the Potency result was “inactive”.
`CN(C)c1ccc2nc3ccc(=[N+](C)C)cc-3sc2c1`: the Potency was 14.6 µM (active).
For the compound `S=c1[nH]nc(COc2ccccc2)n1/N=C/c1ccccc1Cl`, the Potency entry was “inactive”.
As for `Cc1ccc(C(=O)c2c(C)oc3c2C(=O)C(=O)c2ccccc2-3)cc1`, the Potency was 26 µM (active).
Next, `C(=N\Nc1ccccn1)/c1c[nH]c2ccccc12`: “inactive”.
Take `C[C@H](NC(=O)OC(C)(C)C)C(=O)NCC1CCC(C(=O)N[C@@H](Cc2ccccc2)C(=O)O)CC1` (stereo partly drawn): the Potency result was “inactive”.
For the compound `CCC12CN(C(=O)c3ccc([N+](=O)[O-])cc3)CC(CC)(CN(C(=O)c3ccc([N+](=O)[O-])cc3)C1)C2=O`, the Potency entry is “inactive”.
For `CCNC(=S)N(CCc1c(C)[nH]c2ccccc12)Cc1cccnc1`, the Potency entry was “inactive”.
With `CC(=O)c1sc2nc(C)c3c(c2c1N)CCCC3`, the Potency entry is “inactive”.
For the compound `COc1ccc(/C=N/Nc2nc(=O)[nH]nc2C)cc1OC`, the Potency result was “inactive”.
Next, `COc1cccc(C(=O)NOCc2ccc(C)cc2)c1OC`: “inactive”.
For the compound `CC1CCCC(C)N1CCCNC(=O)Cn1ncc2c3ccccc3n(C)c2c1=O` (stereo not drawn), the Potency was 23.2 µM (active).
In the case of `CN(C)C(=O)c1nc2ccc(Cl)cn2c1CNCc1cccc(OC(F)(F)F)c1`, the Potency result is “inactive”.
As to `O=C1/C(=C/c2ccc(N3CCOCC3)o2)SC(=Nc2ccccc2)N1CCc1c[nH]c2ccccc12`, the Potency result is “inactive”.
For the compound `O=C(Nc1cnn(C23CC4CC(CC(C4)C2)C3)c1)c1cnn2cccnc12`, the Potency entry is “inactive”.
